Measurements from PubChem BioAssay AID588342 (National Center for Advancing Translational Sciences (NCATS), 2011).
The campaign covered roughly 360,000 compounds. About 25,000 (6.9%) were called active. Not shown: some 9% with an inconclusive outcome. The entries come from a sample that favours actives as a whole. A number with no mark means an inactive call. The call rests on the fitted dose curve; in most records, active means well fitted inhibition curve with a large enough effect; inconclusive means small, poorly fitted or top-dose-only effect; inactive means flat fitted curve, though single readings scatter.

molecular target: Luciferin 4-monooxygenase (Photinus pyralis) (UniProt P08659); assay: qHTS profiling assay for firefly luciferase inhibitor/activator using purifed enzyme and Km concentrations of substrates (counterscreen for miR-21 project); conditions: purified FLuc, luminescence inhibition; series mostly up to 57.5 µM; activity change, negative = inhibition: at the top concentration; further: nearly all actives have a fitted effect of over 55% in size;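 on activity change, negative = inhibition: plate controls were vehicle for no effect and reference inhibitor for full effect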
In short: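 Purified P. pyralis luciferase (10nM final) with 10uM D-luciferin and 10uM ATP (Km levels) in 50mM Tris acetate pH 7.5, 10mM Mg acetate, 0.01% Tween-20, 0.05% BSA; qHTS 6-point titration, ~60 µM downward; luminescence read.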
Potency means the concentration at half of the fitted maximal effect.

Sequence of Luciferin 4-monooxygenase (Photinus pyralis) (P08659 whole entry, looked up): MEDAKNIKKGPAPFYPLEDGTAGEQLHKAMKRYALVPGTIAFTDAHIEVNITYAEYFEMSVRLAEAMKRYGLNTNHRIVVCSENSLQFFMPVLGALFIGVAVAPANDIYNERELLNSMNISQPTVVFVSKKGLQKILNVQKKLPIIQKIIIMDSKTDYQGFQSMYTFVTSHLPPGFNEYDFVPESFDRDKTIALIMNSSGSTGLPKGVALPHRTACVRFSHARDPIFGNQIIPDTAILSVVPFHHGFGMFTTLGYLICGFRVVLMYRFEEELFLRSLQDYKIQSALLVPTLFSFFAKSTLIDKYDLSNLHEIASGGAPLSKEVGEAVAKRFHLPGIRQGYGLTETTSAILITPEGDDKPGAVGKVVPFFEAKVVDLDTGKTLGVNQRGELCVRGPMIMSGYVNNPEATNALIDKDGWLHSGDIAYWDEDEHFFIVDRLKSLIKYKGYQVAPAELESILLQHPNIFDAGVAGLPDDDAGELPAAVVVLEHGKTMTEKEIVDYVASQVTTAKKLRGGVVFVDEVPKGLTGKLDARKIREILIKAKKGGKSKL

Row | Compound | activity change, negative = inhibition | Potency
1 | COc1ccc(NC(=O)c2ccc(OC)cc2)cc1 | – | 4.78 µM (active)
2 | CC(C)(C)c1csc(NC2=NS(=O)(=O)c3ccccc32)n1 | – | 1.51 µM (active)
3 | CCCC(=O)N1CCN(c2nc3c(OC)ccc(C)c3s2)CC1 | -13.8% | –
4 | CCN1CCc2nc3sc(C(=O)Nc4ccccc4OC(F)(F)F)c(N)c3cc2C1 | 0.475% | –
5 | COc1ccc(-n2nc(C(=O)NCC(=O)N3CCC(C(N)=O)CC3)c3ccccc3c2=O)cc1OC | – | 12 µM (active)
6 | COc1cc(/C=N/NC(=S)Nc2cccnc2)cc(OC)c1O | – | 10.7 µM (active)
7 | CCc1nc2ccc(C(=O)N3CCN(c4cc(Cl)ccc4C)CC3)cc2nc1CC | -1.21% | –
8 | O=C(Nc1ccncc1)c1cc(-c2ccccn2)nc2ccc(Br)cc12 | -3.8% | –
9 | O=C(c1ccc(F)cc1)N1CCC(n2nnc3ccccc32)CC1 | – | 2.69 µM (active)
10 | Cc1nc2cc(NC(=O)Nc3cccc(F)c3)ccc2n1C | – | 0.757 µM (active)
11 | Cc1ccccc1-c1nc2cc(NC(=O)c3cccc(OCCC(C)C)c3)ccc2o1 | -3.07% | –
12 | O=c1[nH]c(CN2CCOCC2)nc2cc(Cl)ccc12 | 2.21% | –
13 | Oc1ccccc1-c1nc(/C=C/c2ccc(F)cc2)no1 | – | 0.757 µM (active)
14 | O=C(/C=C/c1cccc([N+](=O)[O-])c1)N1CCN(Cc2ccccc2)CC1 | -10.2% | –
15 | O=C(Nc1ccccc1)c1ccccc1NC(=O)C(F)(F)F | 0.648% | –
16 | CCOc1ccc(Nc2c(S(=O)(=O)c3ccccc3)cnc3ccccc23)cc1 | -10.5% | –
17 | CC(=O)NCC(=O)N(Cc1ccco1)C1(C(=O)NC2CCCC2)CCCCC1 | -1.26% | –
18 | CCc1c(C)sc(NC(=O)c2ccc(Br)o2)c1C(=O)OC | -14.9% | –
19 | COc1cc(C(=O)OCC(=O)NC(C)CCc2ccccc2)cc(OC)c1OC (stereo unspecified) | -0.439% | –
20 | Cc1ccc(C(=O)NC2CCN(C(=O)Nc3ccc(F)cc3)CC2)cc1 | -1.62% | –
21 | CC(C)CN(Cc1c(O)ccc2c(=O)c(-c3ccccc3)coc12)CC(C)C | 4.11% | –
22 | CCOc1ccc(NC(=O)Cn2c(=O)n(CCCC(=O)NCc3ccc4c(c3)OCO4)c(=O)c3ccccc32)cc1 | -4.81% | –
23 | CC(Oc1ccc(Cl)cc1)C(=O)OCC(=O)Nc1ncc(Cl)cc1Cl (stereo unspecified) | 4.74% | –
24 | O=C(c1ccc(Cl)c(S(=O)(=O)N2CCCCCC2)c1)N1CCN(c2ccc(O)cc2)CC1 | 4.76% | –
25 | O=C(c1ccc(CSc2ccccc2)cc1)N1CCCCCC1 | – | 23.9 µM (active)
26 | COc1ccc(Cn2c(C(=O)O)c(CNCc3cccc(OC)c3)c3ccc(C)cc32)cc1 | – | inactive

Row | Compound | activity change, negative = inhibition | Potency
27 | COc1ccc(C2CC(c3cccs3)=NN2c2ccccc2)cc1 (stereo unspecified) | – | 21.3 µM (active)
28 | CCOc1ccc(N(CC)S(=O)(=O)N2CCCC(C(=O)Nc3ccc(C(C)=O)cc3)C2)cc1 (stereo unspecified) | 2.45% | –
29 | Cc1ccc(Cl)cc1NC(=O)CCC(=O)N1CC(C)Sc2ccccc21 (stereo unspecified) | -4.47% | –
30 | COC(=O)c1cccc(NS(C)(=O)=O)c1 | 0.196% | –
31 | CCN(CC)CCNC(=O)Cn1ncc2c3ccccc3n(Cc3ccccc3C)c2c1=O | 1.71% | –
32 | CC1CCN(C(=O)c2ccc(CSc3ccc(Cl)cc3)cc2)CC1 | -1.34% | –
33 | COc1ccc(N2CCN(CCNC(=O)c3nnc(Cc4c(F)cccc4Cl)o3)CC2)cc1 | 4.25% | –
34 | O=C(Nc1cc(Cl)cc(Cl)c1)c1ccc2c(c1)N(Cc1cccc(Cl)c1)C(=O)c1ccccc1S2=O (stereo unspecified) | -1.73% | –
35 | CCOc1ccc(S(=O)(=O)Nc2ccc3oc4c(c3c2)CC(C)CC4)cc1 (stereo unspecified) | -12.4% | –
36 | O=S(=O)(NCc1ccco1)c1cnc(Cl)c(Cl)c1 | -0.879% | –
37 | COc1cccc(N2C(=O)C3CCCN3C2c2ccc(F)cc2)c1 (stereo unspecified) | -2.91% | –
38 | Cc1ccc(CCNC(=O)C2CCN(c3nnc(-n4cccc4CNc4ccc(C)cc4)s3)CC2)cc1 | -8.47% | –
39 | CCC(=O)c1c[nH]c(C(=O)NCC2CCCO2)c1 (stereo unspecified) | -1.61% | –
40 | Cc1sc(C2C(C#N)=C(N)N(c3cccc(Cl)c3)C3=C2C(=O)CCC3)cc1CN1CCOCC1 (stereo unspecified) | 0.0548% | –
41 | COc1cc(NC(=O)c2ccc3c(c2)OCO3)ccc1NC(=O)c1cccs1 | – | 10.7 µM (active)
42 | CCCCC/C=C/C1=CC(=O)C[C@H](c2ccc(Cl)cc2)C1 | -0.231% | –
43 | Cn1cc(S(=O)(=O)Nc2ccc(Cl)cc2Cl)c(=O)n(C)c1=O | -3.16% | –
44 | N#Cc1ccc(-c2cccs2)nc1SCc1ccc(Br)cc1 | -2.78% | –
45 | CC1CCCN(S(=O)(=O)c2ccc3[nH]c(=O)cc(C(=O)NCCc4ccc(Cl)cc4)c3c2)C1 (stereo unspecified) | 0.984% | –
46 | Cc1cccn2c(=O)c(/C=C3\SC(=S)N(CC(C)C)C3=O)c(NCCCOC(C)C)nc12 | 1.38% | –
47 | Cc1ccc(CNC(=O)CSc2c(C)cnc3c2c(=O)n(C)c(=O)n3C)cc1 | -0.897% | –
48 | Nc1c(-c2ccc(F)cc2)cnn1C1CCS(=O)(=O)C1 (stereo unspecified) | 0.904% | –
49 | COc1ccc(-c2cc(NCc3ccc(F)cc3)n3cnnc3n2)cc1 | -7.12% | –
50 | COc1ccc(N2C(=O)CC(Nc3ccc(F)cc3)C2=O)c([N+](=O)[O-])c1 (stereo unspecified) | 0.0586% | –
51 | CCOC(=O)C1CCN(c2ccc(C(=O)O)cc2[N+](=O)[O-])CC1 | 4.31% | –
52 | CCC(=O)N1c2ccccc2CC1C(=O)N1CCN(c2ccccc2)CC1 (stereo unspecified) | 2.76% | –

Row | Compound | activity change, negative = inhibition | Potency
53 | O=C(CN1CCN(C(=O)C2CCCO2)CC1)Nc1c(Cl)cccc1Cl (stereo unspecified) | 1.65% | –
54 | COc1ccc(Nc2ncnc3ccc(Br)cc23)c(OC)c1 | – | 26.9 µM (active)
55 | CCCCSc1nnc(-c2ccc(C)cc2)o1 | – | 2.69 µM (active)
56 | Cc1ccc(NC(=O)NCC(c2cccnc2)N2CCOCC2)cc1 (stereo unspecified) | 1.79% | –
57 | S=c1[nH]c(-c2cccs2)cn1-c1ccccc1 | -15.8% | –
58 | COc1ccccc1CNS(=O)(=O)c1cc(C(=O)NCc2ccccn2)c(Cl)cc1Cl | 1.54% | –
59 | CCOc1ccccc1NC(=O)Cc1cccs1 | -0.362% | –
60 | Cc1cccc(NS(=O)(=O)c2cc(Cl)ccc2Cl)n1 | -3.29% | –
61 | Cc1ccc(C(=O)/C=C/c2c(C)nn(-c3ccccc3)c2Cl)cc1 | – | 6.01 µM (active)
62 | O=C(CSc1oc(-c2ccco2)nc1S(=O)(=O)c1ccc(Cl)cc1)c1ccccc1 | 1.52% | –
63 | CC(Sc1nnc(-c2cccs2)n1C1CC1)C(=O)NCC1CCCO1 (stereo unspecified) | 4.14% | –
64 | CCOc1ccc(NC(=O)c2c(NC(=O)Cc3ccccc3)sc3c2CCC(C)C3)cc1 (stereo unspecified) | -16.8% | –
65 | CC(=O)Nc1cccc(C(=O)OCC(=O)c2ccc3c(c2)OCO3)c1 | – | 0.135 µM (active)
66 | COc1ccc(C(=O)Nc2ccc(CN3CCOCC3)cc2)cc1 | – | 12 µM (active)
67 | COCC(=O)Nc1nnc(COc2ccccc2)s1 | -10.1% | –
68 | COc1ccc(C(=O)Nc2ccc3c(c2)OCO3)cc1OC | – | 10.7 µM (active)
69 | O=C(Nn1c(SCc2ccc([N+](=O)[O-])cc2)nc2ccccc2c1=O)c1ccc(F)cc1 | – | 16.9 µM (active)
70 | O=C(CSc1nnc2c(n1)[nH]c1ccccc12)NC1CCCCC1 | -1.35% | –
71 | CC(C)Nc1nnc(SC(C)C(=O)N(C)C2CCCCC2)s1 (stereo unspecified) | 2.48% | –
72 | Cc1ccc(C2(C)NC(=O)N(CC(=O)Nc3ccccc3C(=O)N3CCCCC3)C2=O)cc1 (stereo unspecified) | 0.472% | –
73 | O=C(Nc1ccccc1)c1ccc(NC(=O)c2cccs2)cc1 | -0.452% | –
74 | O=C(Nc1cc(C(F)(F)F)ccc1Cl)c1cc2nc3c(c(C(F)(F)F)n2n1)CCCC3 | – | 2.69 µM (active)
75 | Cc1cccc(NC(=O)c2sc3nc(N4CCOCC4)c4c(c3c2N)CCCC4)c1 | -18% | –
76 | CN1C(=O)c2ccc(NC(=O)C3CCCCC3)cc2C1=O | -1.5% | –
77 | CCn1cc(C(=O)NCc2ccc(C)cc2)c(=O)c2cc(S(=O)(=O)N3CCc4ccccc4C3)ccc21 | -5.12% | –
78 | CCOC(=O)C1(Cc2ccccc2C)CCCN(C(=O)c2ccc(COC)o2)C1 (stereo unspecified) | – | 21.3 µM (active)

Row | Compound | activity change, negative = inhibition | Potency
79 | Cc1ccc(NC(=O)COc2ccc(/C=N\NC(=O)c3cccnc3)cc2)cc1C | -8.22% | –
80 | CS(=O)(=O)n1nc(-c2ccco2)nc1N | 1.41% | –
81 | CCCCN(C)c1nnc(NC(=O)Nc2ccc(Br)c(C)c2)s1 | -7% | –
82 | CC(=O)c1cccc(NC(=S)N2CCCC2)c1 | -1.78% | –
83 | CCCc1nn2c(=O)cc(COC(=O)c3ccc(NC(=O)COc4ccc(F)cc4)cc3)nc2s1 | -4.99% | –
84 | COc1ccc(Cn2ccn(Cc3cccc(OC)c3)c(=O)c2=O)cc1 | 1.98% | –
85 | CCCc1cc(=O)oc2c(C)c(OCC(=O)NCc3ccccn3)ccc12 | -0.539% | –
86 | CC(C)CC(=O)NC(=S)NCc1ccccc1 | -2.33% | –
87 | N#C/C(=C\c1cccc(F)c1)c1nc(-c2cc3c(ccc4ccccc43)oc2=O)cs1 | -2.19% | –
88 | CCc1ccc(CN(C)Cc2nc(Cc3ccccc3)no2)nc1 | 3.54% | –
89 | Cc1ccc(Cl)cc1NC(=O)NC1COc2ccccc2C1 (stereo unspecified) | 0.229% | –
90 | Cc1ccccc1C(=O)NCc1nc(-c2ccc(Cl)cc2)no1 | -1.77% | –
91 | COc1ccc(CNc2nc(-c3ccccc3)nn2C(=O)c2ccccc2OC)cc1 | 3.74% | –
92 | COC(=O)c1c(NC(=O)CCCOc2ccccc2)sc2c1CCC(C)C2 (stereo unspecified) | 1.24% | –
93 | CCOC(=O)c1ccccc1NC(=O)c1sc2nc(-c3ccc(F)cc3)cn2c1C | -4.15% | –
94 | CCOC(=O)CCCN1CC(O)=C(c2nc3ccccc3s2)C1=N | 1.19% | –
95 | CCCc1cc(=O)oc2cc(OCC(=O)Nc3ccc(CN4CCOCC4)cc3)c(Cl)cc12 | 0.442% | –
96 | CCOc1ccccc1C1CC(c2cccc(NS(C)(=O)=O)c2)=NN1C(=O)c1ccccc1 (stereo unspecified) | -1.5% | –
97 | COc1cc(C(=O)NN(CCC#N)C2=NS(=O)(=O)c3ccccc32)cc(OC)c1OC | 3.16% | –
98 | Cc1ccc(NNC(=O)C2CCC2)cc1C | -2.48% | –
99 | O=C(Nc1ccncc1)c1cc2ccccc2o1 | – | 12 µM (active)
100 | CNC(=O)c1nnc(Cc2ccc(Cl)cc2)o1 | 3.86% | –
101 | CCc1ccccc1OCC(=O)Nc1ccc(C)c(S(=O)(=O)N2CCCCCC2)c1 | 3.6% | –
